GRIN3A LBD mod: NR3A (human) ligand-binding domain modulation. AID 1259313. 340,000 compounds, 2.5% hits. Tm shift relative to glycine control, % at 25 µM. NR3A LBD differential scanning fluorimetry, Tm shift; 0% = protein alone, 100% = glycine-bound protein;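 active = melting temperature shift of at least 10% of the positive control shift, at one fixed dose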
ADAM10 inh: inhibits human ADAM10; O14672; recombinant ADAM10, EDANS/DABCYL FRET peptide cleavage, 3 h; inhibition, % at 7 µM; 370,000 compounds, 0.62% hits; AID 720582;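 active = inhibition above a per-campaign cutoff equal to the mean of compounds falling between control-based bounds plus 3 SD, cut at about 20% in these data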;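 also: 0% = DMSO wells while the 100% control is not disclosed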
Target sequence (O14672 214-748 limits assumed): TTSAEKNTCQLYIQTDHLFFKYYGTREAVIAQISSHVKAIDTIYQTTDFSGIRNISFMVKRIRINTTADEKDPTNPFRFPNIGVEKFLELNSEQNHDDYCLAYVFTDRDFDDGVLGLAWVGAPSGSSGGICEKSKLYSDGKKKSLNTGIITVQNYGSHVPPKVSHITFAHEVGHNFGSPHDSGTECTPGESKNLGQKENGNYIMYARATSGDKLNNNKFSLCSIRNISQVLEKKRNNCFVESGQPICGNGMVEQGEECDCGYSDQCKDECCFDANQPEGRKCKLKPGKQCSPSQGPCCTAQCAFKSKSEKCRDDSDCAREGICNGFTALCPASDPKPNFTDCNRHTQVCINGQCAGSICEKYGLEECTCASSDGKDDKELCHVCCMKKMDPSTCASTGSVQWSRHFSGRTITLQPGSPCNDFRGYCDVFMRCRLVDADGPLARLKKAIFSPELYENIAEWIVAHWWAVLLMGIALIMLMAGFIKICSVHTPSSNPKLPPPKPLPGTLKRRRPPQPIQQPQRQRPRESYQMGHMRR
AHR activator: activates the human aryl hydrocarbon receptor | AHR-responsive luciferase reporter cells, luminescence | AID 2796 | activation, % at 5 µM | P35869 | 320,000 compounds, 2.5% hits; in the data active = activation above about 47%;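 also: 0% = vehicle wells and 100% = reference agonist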
proKLK7 act: activates the human kallikrein-7 zymogen; P49862; purified proKLK7, EDANS-DABCYL substrate fluorescence; 100% is mature enzyme control, 0% vehicle; activation, % at 7 µM; 370,000 compounds, 0.9% hits; AID 652039;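 active = activation above the mean of all tested compounds plus 3 SD, computed per campaign excluding outliers beyond control limits, cut at about 13% in these data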
rCAG binder: r(CAG) repeat RNA binding; inhibition, % at 3 µM; AID 651821; 370,000 compounds, 1.3% hits; TO-PRO-1 dye displacement fluorescence;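 active = inhibition above the plate cutoff, the mean of all test compounds on that plate plus 3 SD, cut at about 35% in these data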;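 also: 0% = DMSO alone and 100% = 100 µM mitoxantrone as full dye displacement; higher means more dye released from RNA so lower well fluorescence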
ADAM17 inh: ADAM17 inhibition, QFRET primary screen. recombinant ADAM17, EDANS/DABCYL FRET peptide cleavage. inhibition, % at 6.95 µM. 370,000 compounds, 0.83% hits;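 active = inhibition above the mean of compounds lying between control limits plus 3 SD, set per campaign, cut at about 8.5% in these data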;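 also: 0% = DMSO-only wells as the low control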
ADAM10 ctr: ADAM10 inhibition, counter-screen for ADAM17 exosite hits; shares compounds with ADAM17 inh; recombinant ADAM10, EDANS/DABCYL FRET peptide cleavage, 3 h; inhibition, % at 6.95 µM; 2,900 compounds, 47% hits; AID 743256;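 active = mean inhibition over the triplicate runs exceeds the activity threshold set in the earlier primary screen, cut at about 20% in these data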;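 also: 0% = DMSO wells and 100% = marimastat wells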
ADAM17 confirm: confirmation of inhibitors of human ADAM17 | 2,900 compounds, 65% hits | recombinant ADAM17, EDANS/DABCYL QFRET peptide cleavage | shares compounds with ADAM17 inh | AID 743257 | inhibition, % at 6.95 µM;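 active = mean inhibition across replicates above the hit cutoff set in the primary screen, cut at about 8.5% in these data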;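 also: 0% = DMSO wells and 100% = marimastat wells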
* marks the source's active call; other numbers are inactive results; i = inactive; . = no result given. Sampled rows, rich in hits. Any-hit rate of the full collection: about 7%.

SMILES	GRIN3A LBD mod	ADAM10 inh	AHR activator	proKLK7 act	rCAG binder	ADAM17 inh	ADAM10 ctr	ADAM17 confirm
CCOCCCNC(=O)C1CCN(S(=O)(=O)c2cc3c(cc2Br)CCN3C(=O)CC)CC1	.	-3	.	0	4	-1	.	.
CCc1c(O)nc(SCC(=O)Nc2c(C)cccc2C)n(-c2ccc(F)cc2)c1=O	.	-1	.	0	-1	0	.	.
CCOc1ccc(NC(=O)COC(=O)c2cc(S(=O)(=O)N3CCCC3)ccc2C)cc1	-6	5	0	0	2	9.4*	16	7
C=CC[C@@H](CC(=O)NCCO)C(=O)N[C@H](COC(=O)[C@@H](CC=C)Cc1ccc(F)cc1)Cc1c[nH]c2ccccc12	-4	-13	0	0	1	2	.	.
CCOC(=O)[C@]12CCCCC/C=C\1N(Cc1ccc(OC)cc1)C(=O)[C@H]2CC(=O)NCC1CCCCC1	.	11	.	0	4	13*	9	5
CCOc1ccc2nc(NC(=O)C3CCN(S(=O)(=O)c4cnc[nH]4)CC3)sc2c1	-4	-2	3	1	7	8.7*	4	7
COc1ccc(CN(C(=O)c2nsc(Cl)c2Cl)C(C(=O)NC2CCCC2)c2ccc(C)cc2)cc1 (centres undefined)	-2	13	6	-1	0	10*	14	14*
CCN(CC)C(=O)C1=C(C)N(Cc2ccc(C(C)(C)C)cc2)C(=O)C(CC(=O)NCCCCc2ccccc2)C1 (centres undefined)	.	16	.	0	2	9.8*	20	8
COc1ccc(CNc2nc3ccccc3n2C)c(O)c1	-1	14	1	0	-1	-2	.	.
CC(C)Oc1cc(NC(=O)CS(=O)CC(=O)Nc2cccc(C(F)(F)F)c2)c(Cl)cc1Cl (centres undefined)	26*	18	1	0	4	9.2*	31*	16*
O=S1(=O)CC2c3ccc(F)cc3CN2CN1C1CCCC1 (centres undefined)	.	-11	.	0	10	-6	.	.
Cc1ccc(C)n1NC(=O)c1ccccc1[N+](=O)[O-]	0	4	1	0	16	0	.	.
COC(=O)C[C@@H]1CC[C@@H](NC(C)=O)[C@@H](CO)O1	.	-11	.	1	0	-5	.	.
CCc1ccccc1NC(=O)CNC(=O)c1ccccc1OCc1c(C)noc1C	0	-2	2	0	-3	-1	.	.
O=C(COC(=O)c1ccc(Br)o1)Nc1cccc(S(=O)(=O)N2CCCCCC2)c1	0	12	0	0	7	9.8*	26*	15*
Cc1cc(Oc2cccnc2)ccc1NC(=O)CCc1c[nH]c2ccccc12	.	-13	.	0	7	-8	.	.
COc1ccc(C)cc1NC(=O)CSc1nnc(CC(=O)Nc2ccccc2C)n1C	-1	7	2	0	1	8.7*	3	0
NC(=O)CNCCC(c1ccccc1)c1ccccc1	-2	11	4	0	4	9.8*	-2	0
CCCCN1C[C@H](c2ccc(OC)cc2)[C@@H](CC(=O)Nc2ccc(Br)cc2)C1=O	.	10	.	0	5	14*	4	4
Cc1ccc(-n2c(SCC(=O)Nc3ccc4c(c3)OCCO4)nnc2-c2ccccn2)cc1	.	3	.	0	2	-2	.	.
CCOC(=O)c1ccc(N2C(=O)c3n[nH]c(C)c3C2c2ccc(OC)cc2OC)cc1 (centres undefined)	-18	17	-5	0	9	8.7*	16	10*
Cc1ccc(S(=O)(=O)N2CC3(O)CN(C(=O)OC(C)C)N(C(=O)OC(C)C)CC3(OC(=O)Nc3cccs3)C2)cc1 (centres undefined)	.	19	.	0	5	9.4*	31*	13*
O=C(Nc1cccc(F)c1)N(Cc1ccc(Cl)cc1)CC(O)C(F)(F)F (centres undefined)	1	9	11	-1	-5	9.9*	36*	20*
O=C(NCCc1c[nH]c2ccccc12)OCc1cn(Cc2ccc(F)cc2F)nn1	.	5	.	0	2	1	.	.
O=C(Nc1ccccc1N1CCCCC1)C1CCN(C(=O)c2ccc(Cl)cc2)CC1	-3	4	1	1	-6	1	.	.
SMILES	GRIN3A LBD mod	ADAM10 inh	AHR activator	proKLK7 act	rCAG binder	ADAM17 inh	ADAM10 ctr	ADAM17 confirm
O=C(c1ccc(CS(=O)Cc2ccccc2Cl)o1)N1CCN(c2ccccn2)CC1 (centres undefined)	-2	-1	31	0	-4	12*	-5	1
C[C@@H]1C=CCCO[C@]12C(=O)N(Cc1ccc(Br)cc1)c1ccccc12	.	-11	.	0	1	0	.	.
COc1ccc2c(c1)CN1CN(CC(C)C)S(=O)(=O)CC21 (centres undefined)	.	-24	.	0	2	-8	.	.
COC(=O)C1=C(C)N(C)C(=NCc2cc(OC)c(OC)c(OC)c2)NC1c1cccc(C(F)(F)F)c1 (centres undefined)	.	-2	.	0	4	-1	.	.
Cc1cccc(C(=O)Nc2cccc(OC(=O)c3cccc(C)c3)c2)c1	-4	11	-4	3	9	10*	30*	17*
O=C(COC(=O)c1ccco1)c1ccccc1	-5	-5	0	0	-3	-3	.	.
O=C(Nc1ccc2c(c1)OCO2)C1Cc2c(-c3ccccc3Oc3ccccc3)ccnc2O1 (centres undefined)	.	4	.	0	5	8.9*	20*	9.7*
COc1cccc(CN(C)C(=O)c2ccc(OCC(=O)Nc3cccc(C(F)(F)F)c3)c(OC)c2)c1	-6	16	0	0	-4	8.8*	26*	15*
COc1cccc(-c2nn(-c3ccccc3)cc2CN(C)Cc2ccno2)c1	-3	5	14	1	-2	0	.	.
Nc1nonc1C(=O)NCCNCc1cc(Br)ccc1OCc1ccccc1F	-4	25*	-2	0	-6	14*	2	5
CCOC(=O)C1(Cc2ccccc2)CCN(Cc2ccc(C(F)(F)F)cc2)CC1	.	-2	.	0	0	1	.	.

Screens: PubChem BioAssay, several laboratories
